# Laboratory results from PubChem BioAssay (NCI).
# This is part of a sample that, as a whole, favours compounds with a hit. Of some 83,000 tested, about 20% had one in any assay.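 Compound tested at a single concentration for 48 hours in 96-well plates; a percent growth value below 10 was scored as active.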 Calls of active or inactive are those of the source.
# Test system: HCT-15 colon
# Assay: NCI-60 one-dose screen, 48 h (100 = growth as untreated, 0 = no growth, -100 = all killed)
# Conditions: 10 µM unless noted
row,SMILES,growth
1,O=C1C(Cl)=C(NCCCN2CCOCC2)C(=O)c2ccccc21,79.5% (inactive)
2,COC(=O)c1cc(-c2ccc(C)cc2)n(C(=O)CSc2nc3sc(C(N)=O)c(C)c3c(=O)n2Cc2ccccc2)n1,98.1% (inactive)
3,COc1cccc(OC)c1OC(=O)c1ccccc1,109% (inactive)
4,CCCCC/C=C\C/C=C/CCCCCCCCNC(=O)Nc1ccc([N+](=O)[O-])cc1,78% (inactive)
5,Clc1ccc(Nc2ccnc(N3CCN(c4ccnc5cc(Cl)ccc45)CC3)n2)cc1,20.4% (inactive)
6,Cc1ccc(S(=O)(=O)N(c2ccc(Cl)cc2)c2ccc(Br)cc2C(=O)O)cc1,100% (inactive)
7,Cn1c2ccccc2c2nn(Cc3ccccc3)c(=O)nc21,94.6% (inactive)
8,Clc1ccc2c(N3CCN(c4ccnc(NC5CCCCC5)n4)CC3)ccnc2c1,2.81% (active)
9,Cn1c2ccccc2c2nn(C(=O)c3ccccc3)c(=O)nc21,101% (inactive)
10,COc1ccc(OC2=C(C#N)C(=N)N3c4ccccc4Sc4ccccc4C3N2)cc1 (stereo not given),105% (inactive)
11,NC(=S)N/N=C1\c2ccccc2-c2c(F)c(F)c(F)c(F)c21,62.8% (inactive)
12,NC(=O)c1cc(I)ccc1NC(=O)COc1ccc(Cl)cc1Cl,62.8% (inactive)
13,CCC12CCC3c4ccc(O)cc4CCC3C1CC(O)C2O (stereo not given),57.4% (inactive)
14,O=C1NC(=O)C(CSc2ccccc2)(c2ccccc2)N1 (stereo not given),119% (inactive)
15,C=C(C)COC(=O)c1ccccc1C(=O)OCC1(C)CO1 (stereo not given),107% (inactive)
16,COc1ccc(NC(=O)COc2ccccc2)c(C(N)=O)c1,28.8% (inactive)
17,O=c1nc(NO)[nH]c(=O)n1Cc1ccc(F)cc1,107% (inactive)
18,NC(=O)c1cc(I)ccc1NC(=O)COc1ccccc1,20.1% (inactive)
19,O=C(Nc1ccccc1O)c1ccc(NS(=O)(=O)c2cccc3cccnc23)cc1,63.9% (inactive)

row,SMILES,growth
1,CC(=O)OC[C@H](O)[C@@]1(O)CC[C@H]2[C@@H]3CCC4=CC(=O)CC[C@]4(C)[C@H]3[C@@H](O)C[C@@]21C,105% (inactive)
2,COc1cc(NC(=O)COc2ccccc2)c(C(N)=O)cc1OC,30.1% (inactive)
3,COc1ccc(Nc2[nH]n(C3=Nc4ccccc4Sc4ccccc43)c(=O)c2C#N)cc1,49.3% (inactive)
4,COc1c(Cl)ccc2c(-c3nc4cc(Cl)c(F)cc4s3)cc(=O)oc12,82% (inactive)
5,Cn1c2ccc(Cl)cc2c2nn(C(=O)c3ccccc3)c(=O)nc21,96.7% (inactive)
6,CC(=O)Nc1ccc(S(=O)(=O)N/N=C\c2ccc(Cl)c(Cl)c2)cc1,118% (inactive)
7,COc1ccc(/C=C(\C#N)c2ccc(OC)cc2)cc1,66.2% (inactive)
8,CCCCNNC(=O)c1ccc(Br)cc1,78.6% (inactive)
9,CC(=O)c1cc(C)c(OC(=O)c2ccccc2)c(C)c1,92.2% (inactive)
10,Clc1nc(-c2ccccn2)nc2sc3c(c12)CCCCCC3,84.2% (inactive)
11,Cc1ccc(C(=O)Nc2ccccc2N)cc1,88% (inactive)
12,COc1cccc(OC(=O)c2ccccc2)c1OC(=O)c1ccccc1,70.9% (inactive)
13,COC(=O)c1ccc(C(=O)Nc2ccccc2N)cc1,83.9% (inactive)
14,CCSc1nnc2c3cc(Br)ccc3n(C)c2n1,96.7% (inactive)
15,N#CCCN1CCN(CCC#N)C1=S,106% (inactive)
16,COC(=O)/C=C1/CCC2C3CCC4=CC(=O)C(Br)CC4(C)C3C(=O)CC12C (stereo not given),66.6% (inactive)
17,NC(=O)c1cc(Cl)ccc1NC(=O)COc1ccccc1,33.3% (inactive)
18,CN1CCN(CCCn2c3c(sc4ncccc43)c(=O)n3nnc(-c4ccccc4)c23)CC1,-40.1% (active)

# Test system: HT29 colon
# Assay: as above
# Conditions: 10 µM unless noted
row,SMILES,growth
1,O=C1C(Cl)=C(NCCCN2CCOCC2)C(=O)c2ccccc21,93.7% (inactive)
2,COC(=O)c1cc(-c2ccc(C)cc2)n(C(=O)CSc2nc3sc(C(N)=O)c(C)c3c(=O)n2Cc2ccccc2)n1,115% (inactive)
3,Oc1ccc2ccccc2c1C1NN=C(c2ccccc2)S1 (stereo not given),37.8% (inactive)
4,CCCCC/C=C\C/C=C/CCCCCCCCNC(=O)Nc1ccc([N+](=O)[O-])cc1,60.7% (inactive)
5,Clc1ccc(Nc2ccnc(N3CCN(c4ccnc5cc(Cl)ccc45)CC3)n2)cc1,32.2% (inactive)
6,Cc1ccc(S(=O)(=O)N(c2ccc(Cl)cc2)c2ccc(Br)cc2C(=O)O)cc1,107% (inactive)
7,CCN1CCN(C(=S)SCC(=O)Nc2nc3ccc(OC)cc3s2)CC1,102% (inactive)
8,Cn1c2ccccc2c2nn(Cc3ccccc3)c(=O)nc21,112% (inactive)
9,Clc1ccc2c(N3CCN(c4ccnc(NC5CCCCC5)n4)CC3)ccnc2c1,3.22% (active)
10,Cn1c2ccccc2c2nn(C(=O)c3ccccc3)c(=O)nc21,105% (inactive)
11,COc1ccc(OC2=C(C#N)C(=N)N3c4ccccc4Sc4ccccc4C3N2)cc1 (stereo not given),119% (inactive)
12,NC(=S)N/N=C1\c2ccccc2-c2c(F)c(F)c(F)c(F)c21,52.8% (inactive)
13,NC(=O)c1cc(I)ccc1NC(=O)COc1ccc(Cl)cc1Cl,85.1% (inactive)
14,CCC12CCC3c4ccc(O)cc4CCC3C1CC(O)C2O (stereo not given),96.9% (inactive)
15,C=C(C)COC(=O)c1ccccc1C(=O)OCC1(C)CO1 (stereo not given),107% (inactive)
16,COc1ccc(NC(=O)COc2ccccc2)c(C(N)=O)c1,6.77% (active)
17,NC(=O)c1cc(I)ccc1NC(=O)COc1ccccc1,7.08% (active)

row,SMILES,growth
1,O=C(Nc1ccccc1O)c1ccc(NS(=O)(=O)c2cccc3cccnc23)cc1,39.9% (inactive)
2,CC(=O)OC[C@H](O)[C@@]1(O)CC[C@H]2[C@@H]3CCC4=CC(=O)CC[C@]4(C)[C@H]3[C@@H](O)C[C@@]21C,101% (inactive)
3,COc1cc(NC(=O)COc2ccccc2)c(C(N)=O)cc1OC,1.53% (active)
4,COc1ccc(Nc2[nH]n(C3=Nc4ccccc4Sc4ccccc43)c(=O)c2C#N)cc1,68.7% (inactive)
5,COc1c(Cl)ccc2c(-c3nc4cc(Cl)c(F)cc4s3)cc(=O)oc12,5.31% (active)
6,CC(=O)Nc1ccc(S(=O)(=O)N/N=C\c2ccc(Cl)c(Cl)c2)cc1,102% (inactive)
7,COc1ccc(/C=C(\C#N)c2ccc(OC)cc2)cc1,35.6% (inactive)
8,CCCCNNC(=O)c1ccc(Br)cc1,36.9% (inactive)
9,Clc1nc(-c2ccccn2)nc2sc3c(c12)CCCCCC3,99.3% (inactive)
10,Cc1ccc(C(=O)Nc2ccccc2N)cc1,79.4% (inactive)
11,Oc1ccccc1/C=N/Nc1nc2ccccc2s1,105% (inactive)
12,COc1cccc(OC(=O)c2ccccc2)c1OC(=O)c1ccccc1,85.3% (inactive)
13,COC(=O)c1ccc(C(=O)Nc2ccccc2N)cc1,86.9% (inactive)
14,CCSc1nnc2c3cc(Br)ccc3n(C)c2n1,104% (inactive)
15,N#CCCN1CCN(CCC#N)C1=S,98.6% (inactive)
16,CN1CCN(CCCn2c3c(sc4ncccc43)c(=O)n3nnc(-c4ccccc4)c23)CC1,-46.2% (active)
